Experimental data published in PubChem BioAssay (NCATS).
Results filed as inconclusive are left out. Activity calls are given as the source filed them. Calls follow the shape of the dose curve; as a rule, active = well fitted curve in the direction sought with a large enough effect; inconclusive = small, poorly fitted or top-dose-only effect, or another doubt; inactive = no such curve, though single readings can be large; an effect the other way counts as inactive or inconclusive.

Tests used:
[1] = HEK293 24hr Apoptosis Induction qHTS against the NCATS CANVASS Library (AID 1347359); details: HEK293 caspase-3/7 activation, Caspase-Glo luminescence; series mostly up to 46.1 µM
Summary of the method: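 HEK293 cells, 500 per well, exposed to an 11-point compound series for 24 hours at 37 degrees C. Caspase 3/7 activity read by Caspase-Glo luminescence (DEVD substrate) after 15 min at room temperature.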

[2] = HPAF-II 18hr Apoptosis Induction qHTS against the NCATS CANVASS Library (AID 1347360); details: HPAF-II caspase-3/7 luminescence; series mostly up to 46.1 µM
Summary of the method: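 Caspase-3/7 activation was measured with luminescent Caspase-Glo 3/7 reagent (15 min, RT) in HPAF-II cancer cells (500 cells/well). Before detection, cells had been treated for 18 h at 37 C with compounds (11 points).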

[3] = HEK293 12hr Apoptosis Induction qHTS against the NCATS CANVASS Library (AID 1347361); details: HEK293 caspase-3/7 Caspase-Glo luminescence; series mostly up to 46.1 µM
Summary of the method: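 HEK293 cells (500/well, DMEM + 10% FBS) were exposed to natural products across an 11-point series for 12 hours at 37 degrees C. Caspase-3/7 activity was then measured with DEVD luciferase luminescence after 15 min at room temperature.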

[4] = biological target: Luciferin 4-monooxygenase (Photinus pyralis) (UniProt P08659); assay: Firefly luciferase counterscreen qHTS: Assay Interference Panel against the NCATS CANVASS Library (AID 1347363); details: purified firefly luciferase, luminescence inhibition, 5 min; series mostly up to 57.5 µM
Sequence of Luciferin 4-monooxygenase (Photinus pyralis) (P08659 whole entry, looked up): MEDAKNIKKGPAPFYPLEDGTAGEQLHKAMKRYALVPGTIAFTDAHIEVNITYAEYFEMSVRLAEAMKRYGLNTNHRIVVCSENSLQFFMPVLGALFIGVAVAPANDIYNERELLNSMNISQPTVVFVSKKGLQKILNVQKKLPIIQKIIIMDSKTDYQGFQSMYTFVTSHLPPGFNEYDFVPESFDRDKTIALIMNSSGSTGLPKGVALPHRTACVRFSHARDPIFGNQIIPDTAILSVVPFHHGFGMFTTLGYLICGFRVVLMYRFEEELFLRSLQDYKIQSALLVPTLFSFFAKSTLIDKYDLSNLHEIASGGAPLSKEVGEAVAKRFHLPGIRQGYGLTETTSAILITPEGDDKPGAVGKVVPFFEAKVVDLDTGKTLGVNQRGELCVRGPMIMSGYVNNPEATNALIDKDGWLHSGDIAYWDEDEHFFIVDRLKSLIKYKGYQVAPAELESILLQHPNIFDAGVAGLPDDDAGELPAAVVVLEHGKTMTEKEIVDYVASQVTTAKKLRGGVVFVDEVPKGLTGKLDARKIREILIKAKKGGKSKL
Summary of the method: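 Purified P. pyralis luciferase (0.04 ug/mL, 4x reagent) added to Tris-acetate buffer with 0.013 mM D-luciferin, 0.013 mM ATP and 13.3 mM Mg-acetate; compounds preincubated 15 min, then luminescence read after 5 min, RT.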

[5] = KB-8-5-11 Cancer Cell Toxicity qHTS against the NCATS CANVASS Library (AID 1347364); details: KB-8-5-11 MDR cells viability, CellTiter-Glo, 72 h; series mostly up to 46.1 µM; also: potency is read from the fitted curve at half-maximal effect; nearly all actives have a fitted effect of over 75% in size
Summary of the method: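 Viability read as CellTiter-Glo luminescence after 72 h at 37 °C, 5% CO2. 11-point compound series on 500 KB-8-5-11 cells/well in DMEM/10% FBS. Follow-up plating included 1 uM tariquidar in the medium.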

[6] = qHTS for ATAD5 Agonist screened against the NCATS CANVASS Library (AID 1347367); details: HEK293T ATAD5-luciferase reporter, luminescence, 16 h; series mostly up to 46.1 µM;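 also: luciferase reporter driven by ATAD5 which rises upon DNA damage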
Summary of the method: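 Genotoxicity via ATAD5-luciferase luminescence after 16 h compound exposure (11-point series) at 37C in HEK293T-ATAD5 cells. CellTiter-Fluor viability read precedes the luminescence read; MMS serves as positive control.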

[7] = G06 Cancer Cell Toxicity qHTS against the NCATS CANVASS Library (AID 1347368); details: G06 dog glioma cells, viability ATP luminescence, 72 h; series mostly up to 46.1 µM; also: nearly all actives have a fitted effect of over 60% in size
Summary of the method: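 Viability measured by CellTiterGlo ATP luminescence after 72 hr at 37C, 5% CO2. Canine G06 glioma cells plated at 500/well. Compounds tested as 11-point qHTS titrations.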

[8] = MCF7 Cancer Cell Toxicity qHTS against the NCATS CANVASS Library (AID 1347369); details: MCF7 viability, ATP luminescence (CellTiter-Glo), 72 h; series mostly up to 46 µM
Summary of the method: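 Cytotoxicity was measured as CellTiterGlo luminescence (ATP) after 72 h at 37 °C. The cells were MCF7 at 500 per well, with an 11-point compound concentration series.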

[9] = qHTS for ATAD5 Antagonist screened against the NCATS CANVASS Library (AID 1347370); details: HEK293T-ATAD5-luc, 5-FUrd stimulated, luminescence, 16 h; series mostly up to 46.1 µM; also: potency is read from the fitted curve at half-maximal effect; nearly all actives have a fitted effect of over 65% in size
Summary of the method: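 Compounds (11-point) co-dosed with 10 µM 5-FUrd for 16 h at 37 °C onto HEK293T-ATAD5 luciferase reporter cells. Viability measured by CellTiter-Fluor fluorescence, then ATAD5 reporter signal by luminescence.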

[10] = J3T Cancer Cell Toxicity qHTS against the NCATS CANVASS Library (AID 1347371); details: J3T dog glioma viability, ATP luminescence, 72 h; series mostly up to 46.1 µM;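 also: J3T is a canine glioma cancer cell line seeded at 500 cells per well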
Summary of the method: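 Cytotoxicity read as CellTiterGlo ATP luminescence after 72 h incubation (37C, 5% CO2) of J3T canine glioma cells (500/well) with an 11-point compound series.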

[11] = biological target: Nuclear receptor subfamily 1 group I member 3 (Homo sapiens) (UniProt Q14994); assay: qHTS for Constitutive Androstane Receptor (CAR) Antagonist screened against the NCATS CANVASS Library (AID 1347372); details: HepG2-hCAR-CYP2B6 luciferase, CITCO-stimulated antagonist mode; series mostly up to 46.1 µM;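 also: cells stimulated with 50 nM CITCO agonist so inhibition reflects antagonism; luciferase from CYP2B6 promoter reporter driven by hCAR in HepG2 cells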
Sequence of Nuclear receptor subfamily 1 group I member 3 (Homo sapiens) (Q14994 whole entry, looked up): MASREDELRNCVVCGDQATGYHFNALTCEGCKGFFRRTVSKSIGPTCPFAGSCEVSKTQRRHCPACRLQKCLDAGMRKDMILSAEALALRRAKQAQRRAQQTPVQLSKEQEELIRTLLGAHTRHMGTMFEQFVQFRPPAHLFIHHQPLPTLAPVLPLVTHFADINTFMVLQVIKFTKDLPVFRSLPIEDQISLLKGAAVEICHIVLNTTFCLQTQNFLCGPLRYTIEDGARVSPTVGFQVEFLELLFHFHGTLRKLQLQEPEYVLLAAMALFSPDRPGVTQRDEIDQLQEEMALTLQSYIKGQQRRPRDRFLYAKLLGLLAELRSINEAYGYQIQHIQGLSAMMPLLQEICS
Summary of the method: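 Luminescence readout (ONE-Glo, 30 min RT) of CYP2B6-2.2kb reporter in HepG2-hCAR cells after 24hr, 37C treatment with compound against 50 nM CITCO; CellTiter-Fluor viability read beforehand.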

[12] = biological target: Nuclear receptor subfamily 1 group I member 3 (Homo sapiens) (UniProt Q14994); assay: qHTS for Constitutive Androstane Receptor (CAR) Agonist screened against the NCATS CANVASS Library (AID 1347373); details: HepG2-hCAR-CYP2B6 luciferase reporter, ONE-Glo luminescence; series mostly up to 46.1 µM;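 also: every well also contained 1.5 µM PK11195 alongside the test compound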
Summary of the method: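 Agonist mode with 1.5uM PK11195 present: compounds for 24hr on HepG2-hCAR-CYP2B6 cells. CellTiter-Fluor fluorescence (ex 405, em 540 nm) gives viability; ONE-Glo luminescence reports CAR activation.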

[13] = qHTS for Hypoxia signaling pathway (HIF-1) antagonists against the NCATS CANVASS Library (AID 1347374); details: HRE-bla ME-180 cells, HIF-1 beta-lactamase reporter, CoCl2; series mostly up to 38.3 µM;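 also: HRE-bla ME-180 cells stimulated with cobalt chloride to stabilize HIF-1alpha; nearly all actives have a fitted effect of over 60% in size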
Summary of the method: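 Antagonism scored as loss of CoCl2-driven (60 uM stock added) HRE beta-lactamase signal, read by CCF4 FRET at 460/530 nm. Compounds were tested in an 11-point series on ME-180 reporter cells for 17 hrs at 37C, with parallel CellTiter-Glo cytotoxicity.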

[14] = qHTS for Hypoxia signaling pathway (HIF-1) agonists against the NCATS CANVASS Library (AID 1347375); details: HRE-bla ME-180 cells, HIF-1 beta-lactamase reporter, 17 h; series mostly up to 38.3 µM
Summary of the method: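 Beta-lactamase reporter under HRE control in ME-180 cells; compounds (11-point qHTS series) added after 5 hrs plating, then 17 hrs at 37C. FRET substrate read after 2 hr; same-well CellTiter-Glo luminescence gave viability and normalization.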

[15] = 10-beta competent E. coli microbial cell viability qHTS against the NCATS CANVASS Library (AID 1347376); details: E. coli 10-beta viability, BacTiter-Glo ATP luminescence, overnight; series mostly up to 46.1 µM
Summary of the method: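 Read-out: BacTiter-Glo ATP luminescence, taken 20 min after reagent addition. Beforehand, 10-beta competent E. coli at 0.2 OD had been incubated overnight at 37C with compounds at 11 concentrations.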

[16] = DH5-alpha competent E. coli microbial cell viability qHTS against the NCATS CANVASS Library (AID 1347377); details: BacTiter-Glo ATP luminescence, overnight; series mostly up to 46.1 µM
Summary of the method: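 Bacterial viability as ATP-dependent luminescence (BacTiter-Glo), read after overnight 37 °C exposure of DH5-alpha competent E. coli to compounds in 11-point titration.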

[17] = qHTS for H2AX Agonists against the NCATS CANVASS Library (AID 1347378); details: CHO-K1 H2AX phosphorylation, HTRF TR-FRET, 3 h; series mostly up to 76.9 µM
Summary of the method: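 Phospho-H2AX (S139) in CHO-K1 lysates measured by HTRF, reported as 665/615 nm emission ratio after 24 hr antibody incubation at room temperature. Cells were first treated with a compound series for 3 hr at 37C (0.76% DMSO final).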

[18] = qHTS for Inflammasome Signaling Inhibitors: IL-1-beta AlphaLISA screen against the NCATS CANVASS Library (AID 1347379); details: THP-1 LPS/ATP, IL-1B AlphaLISA secretion, 16 h; series mostly up to 57.5 µM;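 also: human THP-1 cells primed with LPS then triggered with ATP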
Summary of the method: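 Secreted IL-1B from human THP-1 cells quantified by AlphaLISA 16 hr after compound addition (final up to 57.5 uM). A 1 hr compound pretreatment preceded inflammasome activation with 250 ng/mL LPS plus 1.25 mM ATP (final).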

[19] = Inflammasome Signaling qHTS Counterscreen: IL-1-beta AlphaLISA counterscreen against the NCATS CANVASS Library (AID 1347381); details: Purified IL-1beta AlphaLISA signal interference counterscreen; series mostly up to 57.5 µM;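 also: cell-free check with purified IL-1β in medium and no THP-1 cells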
Summary of the method: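 Purified IL-1-beta (4 pg/well) + compound, 11-pt conc. series; acceptor beads 6 ug/mL + biotin-Ab 0.6 nM final, 1 h RT; SA-donor 24 ug/ml final, 30 min dark RT; read ex 680/em 615.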

[20] = Cytotoxicity qHTS for assessment of Hepg2 cells membrane integrity screened against the NCATS CANVASS Library (AID 1347387); details: HepG2 LDH release (CytoTox-ONE) fluorescence, 5 h; series mostly up to 46.1 µM
Summary of the method: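 Membrane damage quantified as fluorescent LDH-release signal (ex 560, em 590 nm) in HepG2 cells treated 5 hr at 37C. qHTS format, 11 concentrations spanning 0.59 nM - 46 uM final, cells plated at 2000 per well the night before.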

Measured: Potency

COc1ccc([C@@H]2c3cc4c(cc3C(=O)[C@H](C)C2C)OCO4)cc1OC (stereo not given in full)
active: [5] 16.6 µM | [9] 16.6 µM
inactive: all other assays above
